Sensor-assay potency score (higher = more potent) data for 40 sequences are collected here from the OligoGym collection.
Also: reference of the scale not given here.

For one assay, the target named is CD48. Description: pooled miR-30 sensor sort-seq; sequence = guide strand. As to conditions: shRNA.
Sequence TTGATCTTCCATTCTTGCTCAT displayed a sensor-assay potency score (higher = more potent) of 0.311.
Consider TGATCTTCCATTCTTGCTCATT, for which the sensor-assay potency score (higher = more potent) was -1.23.
On the same count and under the same terms, for TTCAAGCACACTGTTCTGGAGC the value was -0.656; for TAATTCAGCAGCATGCTTCTGG, 0.539.
Same read-out and setting: for TCAATTTTGATGACAGGCTTGG the value was 0.186; for TATCACACATGACAGTTTCAAA, -1.19; for TTAGATTTTCTGGAATCCCATT, -1.01.
Same read-out and setting: for TGTAGTTTACAGACTCGCCAGG the value was -0.895.
As to TTAACTTGAAAATCCTCGTTGA, the sensor-assay potency score (higher = more potent) amounted to 1.27.

The target of a further assay is CD58. The assay is described as above. As to conditions: shRNA.
TTGCTCCATAGGACAATCCCAT had a sensor-assay potency score (higher = more potent) of -1.06.
As to TTGAGTTACGTTTACATTGCTC, the sensor-assay potency score (higher = more potent) was -0.143.
In turn, TTGTTTTTTCCATAGGACCTCT displayed a sensor-assay potency score (higher = more potent) of -0.0433.
As for TAAAATAATTTAGTTATGCTGT, the sensor-assay potency score (higher = more potent) is -0.222.
Sequence TATAAGTGCATATCTGTGTCTT came in with a sensor-assay potency score (higher = more potent) of 0.724.
The same measure, in the same setting: in the case of TAAAGAAAGAACTTCATGGTAT it was 0.701; in that of TTTGTTGGGAAAAACAGCTGAT, -0.0646; in that of TAAAAGATGAGAAAGCTCTGAA, 0.844.
TACAGCACAATACATGTTGTAA: the sensor-assay potency score (higher = more potent) was -0.704.
TTCATATACAGCACAATACATG showed a sensor-assay potency score (higher = more potent) of -1.42.
The same measure, in the same setting: in the case of TTGTGGAAGATCATTTTCCATC it was -1.11; in that of TTAAAATATATACTGGTTGAGT, -0.467; in that of TTATCCTTTTGTTTTTTCCATA, -1.18.
Same read-out and setting: in the case of TTAAAAGATGAGAAAGCTCTGA it was -0.214.
TTACAAAAGTATCTACATCATC yielded a sensor-assay potency score (higher = more potent) of -0.687.
On to TTCTTCTTAAAGCAGCTGCTTC, for which the sensor-assay potency score (higher = more potent) is -0.594.
TTTAAAGGCACATTGCTTGGTA displayed a sensor-assay potency score (higher = more potent) of 0.706.
On the same count and under the same terms, in the case of TAATGCTCTGGTATCATGCATT it was -0.599; in that of TTTCATACTCATCTTCATCTGA, 0.555; in that of ATATACAGCACAATACATGTTG, 0.0974.
Same read-out and setting: for TATACAGCACAATACATGTTGT the value was -0.688.
On the same count and under the same terms, in the case of TAATAAGTTGATGACAGCCAAA it was -1.7; in that of TACATGTTGTAATTACTGCTAA, -0.161.

The next assay addresses CD86. Described as above. Particulars: shRNA.
In the case of TAGCAAGCACTGACAGTTCAGA, the sensor-assay potency score (higher = more potent) was -0.996.
Still for that read-out and setting: in the case of TAGAATTAGACAGAAAACCATC it was -0.951; in that of TTGTGAAGTCTCAGGGTCCAAC, -1.21; in that of TTCTGTGACATTATCTTGAGAT, 0.246.
On the same count and under the same terms, for TCATATTGCTCGTAACATCAGG the value was -0.912; for TTATATTAGAAATTGGTACTAT, 0.249.
Still for that read-out and setting: in the case of TAAGCTTGAATCTTCAGAGGAG it was 0.681.
Sequence AACACTGTCAAATTTCTCTTTG gave a sensor-assay potency score (higher = more potent) of -0.375.
